Only some compounds are listed: those with a hit (about 0.87% of all), similar ones and a draw of the others.
USP1 inh – blocks the human USP1/UAF1 deubiquitinase complex; O94782; recombinant USP1/UAF1, Ub-Rhodamine cleavage fluorescence; Potency, µM (series often up to 57.1 µM), for the others: at the highest dose activity change, negative = inhibition, usual class: inhibitors; 390,000 compounds, 0.23% hits; AID 743255; further: potency means the concentration at half of the fitted maximal effect; on the % scale 0 is the no-effect control and ±100 the full control effect; nearly all actives have a fitted effect of over 60% in size
Target sequence (O94782 whole entry, looked up): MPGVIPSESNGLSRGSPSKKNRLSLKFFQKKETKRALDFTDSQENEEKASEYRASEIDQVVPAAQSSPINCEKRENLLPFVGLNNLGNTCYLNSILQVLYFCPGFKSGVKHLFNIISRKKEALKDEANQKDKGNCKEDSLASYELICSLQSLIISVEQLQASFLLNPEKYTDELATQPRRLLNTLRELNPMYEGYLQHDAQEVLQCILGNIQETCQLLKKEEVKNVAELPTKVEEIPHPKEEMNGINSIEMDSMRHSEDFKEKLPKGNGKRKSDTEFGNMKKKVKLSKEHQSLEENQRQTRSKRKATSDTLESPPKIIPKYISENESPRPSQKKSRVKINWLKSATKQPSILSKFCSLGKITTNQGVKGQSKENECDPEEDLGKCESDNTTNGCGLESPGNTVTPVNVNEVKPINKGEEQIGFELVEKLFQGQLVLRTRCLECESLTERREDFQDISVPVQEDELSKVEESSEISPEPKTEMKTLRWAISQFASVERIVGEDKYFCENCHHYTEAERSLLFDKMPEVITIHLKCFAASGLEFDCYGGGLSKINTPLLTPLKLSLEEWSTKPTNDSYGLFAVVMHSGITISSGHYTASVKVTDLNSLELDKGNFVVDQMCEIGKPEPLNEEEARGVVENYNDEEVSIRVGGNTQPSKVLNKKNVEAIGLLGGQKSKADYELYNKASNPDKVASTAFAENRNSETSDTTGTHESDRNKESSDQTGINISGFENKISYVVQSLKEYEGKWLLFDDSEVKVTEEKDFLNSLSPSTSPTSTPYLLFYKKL
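Step one: compound is pinned into 1nM USP1/UAF1 in HEPES pH 7.8 buffer with TCEP. Step two: 15 min room-temperature incubation. Step three: Ub-Rho (150nM final) starts cleavage, tracked by fluorescence over six one-minute reads.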
EPAC1 agonist – EPAC1 (human) agonism. 360,000 compounds, 0.073% hits. O95398. AID 720707. EPAC1 agonist qHTS, biochemical assay; response scale: 100% = response to 6.5 mM cAMP. Potency, µM (highest dose often 154 µM), without a hit: at the highest dose activation, usual class: activators; further: potency means the concentration at half of the fitted maximal effect; nearly all actives have a fitted effect of over 60% in size
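Fluorescent GDP-exchange assay: 100 nM EPAC1 with 250 nM Rap1B preloaded with BODIPY-GDP and 50 uM GDP; compounds tested as concentration series, 5 min at room temperature, then read every 5 min for 30 min (ex 480/em 540 nm); normalized to 6.5 mM cAMP.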
EPAC1 antag – antagonists of human EPAC1 | O95398 | EPAC1 GEF assay, Rap1b-BODIPY-GDP exchange fluorescence | Potency, µM (titrated, usually from 115 µM), for the others: at the highest dose activity change, negative = inhibition, hits mostly inhibitors | 360,000 compounds, 0.14% hits | AID 720709;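 further: potency means the concentration at half of the fitted maximal effect; plate controls were vehicle for no effect and positive control for full effect; nearly all actives have a fitted effect of over 50% in size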
Coupling enz – coupling enzyme interference in Giardia aldolase counter-screen; coupling enzyme system counterscreen, AmpLite Red fluorescence; activity change, negative = inhibition, % at 58.2 µM, hits read low; 290,000 compounds, 0.67% hits; AID 2472; in the data active means activity change below about -30%; further: on the % scale 0 is the no-effect control and ±100 the full control effect
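Fluorescence at 525 nm excitation and 598 nm emission measured inhibition of the coupled detection system without aldolase. Compounds (at 57.5 uM final) were preincubated 10 min at room temperature with coupling enzyme reagent before a 20 min substrate/AmpLite Red step.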
EPAC2 antagonist – antagonists of human EPAC2 | EPAC2 GEF exchange of Rap1B-BODIPY-GDP, fluorescence | AID 720708 | 360,000 compounds, 0.18% hits | Potency, µM (doses to about 114 µM), for the others: top-dose activity, negative = inhibition, actives largely listed as inhibitors; further: potency means the concentration at half of the fitted maximal effect; on the % scale 0 is the no-effect control and ±100 the full control effect; nearly all actives have a fitted effect of over 45% in size
EPAC2 ag – EPAC2 (human) agonism; Q8WZA2; EPAC2 activation, biochemical qHTS; response scale: 100% = 6.5 mM cAMP response; Potency, µM (highest dose often 154 µM), without a hit: at the top dose activation, most hits filed as activators; 360,000 compounds, 0.079% hits; AID 720711; further: potency means the concentration at half of the fitted maximal effect; nearly all actives have a fitted effect of over 50% in size
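Guanine nucleotide exchange by EPAC2 is measured as reduced fluorescence of BODIPY-GDP once it is released from 250 nM Rap1B. Plates are read kinetically for 30 min at room temperature; results are scaled to 6.5 mM cAMP.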
* = called active by the depositor; u = inconclusive; x = no result given. Unless noted, the call rests on the fitted dose curve; in most records, active means well fitted curve in the direction sought with a large enough effect; inconclusive means small, poorly fitted or top-dose-only effect, or another doubt; inactive means no such curve, though single readings can be large; an effect the other way counts as inactive or inconclusive.

SMILES | USP1 inh | EPAC1 agonist | EPAC1 antag | Coupling enz | EPAC2 antagonist | EPAC2 ag
O=C(Cn1ccc(=O)[nH]c1=O)NCCO | -15.7% | -9.1% | 15.6% | 0.9 | 7.5% | -0.4%
CN1C2CCC1/C(=C/c1cccn1C)C(=O)/C2=C\c1cccn1C | 28.2µM* | u | 49.4% | 0.3 | 49.3% | u
O=C1c2ccccc2C(=O)N1CCSc1ncn[nH]1 | -5.9% | -1.3% | 1.3% | 0.3 | 4.1% | -1.4%
Cc1ccc2c(c1C)-c1c(ccc(C)c1C)C(=O)C2=O | 8.91µM* | 23.5% | -9.2% | x | u | 13.8%
COc1ccc(C(=O)c2nccc3cc(OC)c(OC)cc23)cc1OC | 14.1µM* | 11.6% | -5.3% | x | -4.4% | -2.1%
CCNC(=S)N/N=C/c1sc(N2CCCCC2)nc1-c1cccs1 | u | -52.2% | 89.1µM* | -4.1 | u | 1.4%
N#C/C(=C\C1=C(N2CCOCC2)C(=C/c2cccc([N+](=O)[O-])c2)/CC1)C(=O)Nc1ccccc1F | -12.8% | 2.6% | 5.3% | -4.7 | u | -35.0%
CCN(CC)c1nc(N)c2c(N)n(-c3ccccc3C)c(=S)c(C#N)c2c1C#N | -21.8% | -23.2% | 89.1µM* | 0.6 | -6.6% | -9.8%
Cc1cc(NC(=O)C(C)SCC(=O)O)no1 (stereo not given) | -23.4% | 15.9% | -1.6% | -0.2 | -3.5% | 9.1%
COc1ccccc1Nc1cc2cc(Br)ccc2c(=O)[nH]1 | 4.47µM* | -0.8% | u | x | -2.9% | 13.3%
Cc1cccc2c3c(ccc12)C1=C(C(=O)C3=O)[C@@H](C)CO1 | x | x | x | -41.6* | x | x
COC(=O)c1c(CCl)noc1C(=O)NCC1CCCO1 (stereo not given) | 15.3% | 4.7% | -1.3% | 3.5 | 10.2% | 4.1%
Cc1ccc(NC(=O)/C(=C/C=C/c2ccccc2)NC(=O)c2ccccc2)cc1 | -14.0% | -1.6% | 3.9% | 4.0 | -6.2% | -15.0%
O=C(CCNS(=O)(=O)c1ccc(Br)s1)NCc1ccccc1 | -7.5% | 11.6% | u | 0.4 | -18.1% | 7.3%
COc1cc(/C=C2/C(=N)N3C(SC)=NSC3=NC2=O)ccc1OC(=O)c1ccco1 | -4.4% | 4.9% | -27.7% | 4.8 | -6.6% | 3.9%
S=c1[nH]nc(-c2cc(-c3ccccc3)n[nH]2)n1/N=C/c1cccc(Cl)c1 | u | 89.1µM* | 50.1µM* | -1.3 | -20.6% | 3.4%
Oc1ccc(C=Nc2ccc3ncccc3c2)c(O)c1 | x | x | x | -51.9* | x | x
CCCCc1nn2c(=O)cc(COC(=O)COc3ccc(C)cc3)nc2s1 | -19.9% | x | x | x | x | x
Cc1cc(C)c(S(=O)(=O)/N=C2\C=C(NS(=O)(=O)c3ccccc3)C(=O)c3ccccc32)c(C)c1 | u | 2.8% | -24.9% | -19.6 | u | 6.0%
O=c1cc(Nc2cccc(Br)c2)[nH]c(=O)[nH]1 | 0.9% | -2.2% | -13.2% | 3.3 | 4.4% | -5.2%
COc1ccc(C(=O)Nc2ccccc2C(=O)N(Cc2ccco2)C(C(N)=O)C(C)C)cc1 (stereo not given) | -14.5% | -6.8% | -1.4% | 2.8 | 10.6% | -8.5%
CN1C(=O)CCC1(O)c1ccccc1 (stereo not given) | -2.3% | 2.5% | 1.8% | 1.6 | -3.0% | 14.0%
Cc1csc2nc(COC(=O)c3ccc(NC(=O)c4ccccc4Br)cc3)cc(=O)n12 | -16.9% | x | x | x | x | x
CCN(CC)c1ccc2cc(NC(=O)CCC(=O)O)c(=O)oc2c1 | 28.2µM* | u | 26.1% | -0.5 | 33.1% | 27.2%
CC1=CC2=NC(=O)/C(=C\c3cc(C)n(-c4cccc(Cl)c4)c3C)C(=N)N2O1 | -1.8% | 7.8% | -29.5% | -3.0 | -1.2% | 12.2%
SMILES | USP1 inh | EPAC1 agonist | EPAC1 antag | Coupling enz | EPAC2 antagonist | EPAC2 ag
Cc1ccc(S(=O)(=O)Nc2cc3c4c(c2)C(C)C(=O)N4CCC3)cc1 (stereo not given) | -0.2% | -0.6% | u | x | -6.1% | 14.7%
Cc1cc(C)cc(N(C(=O)c2csnn2)C(C(=O)NC(C)(C)C)c2ccccn2)c1 (stereo not given) | -9.2% | 10.3% | -16.4% | -0.3 | 0.4% | 4.9%
N#CC1=C(N)SC(N)=C(C#N)C1c1ccoc1 | x | x | x | -38.9* | x | x
COc1ccccc1/C=N/NC(=O)CC(=O)NCc1ccccc1 | -21.0% | 9.8% | -10.3% | -53.6* | 4.9% | 10.1%
O=C(CSc1nc(-c2ccc(F)cc2)nc2ccc(F)cc12)Nc1cccc(C(=O)O)c1 | -13.1% | 19.2% | 70.8µM* | 3.0 | 5.4% | 2.3%
CC1=C(C)/C(=N\OS(=O)(=O)c2ccccc2)C=CC1=O | -10.9% | 8.4% | -13.8% | -77.3* | -0.4% | -4.1%
CC(=O)c1ccc(N2C(=O)C3C(C2=O)C(C(=O)c2ccc(Cl)cc2)N2CCCC32)cc1 (stereo not given) | 17.8µM* | u | -17.4% | 0.2 | 239.9% | 100µM*
Cn1cccc1/C=C1\CC(C(C)(C)C)C/C(=C\c2cccn2C)C1=O (stereo not given) | 11.2µM* | 6.0% | 7.3% | -11.2 | -27.8% | -17.9%
O=C1c2ccccc2-c2onc3ccc(N4CCCC4)c1c23 | 14.1µM* | -152.2% | 145.5% | -49.9* | 124.5% | -123.7%
Cc1ccc(S(=O)(=O)O/N=C2\CCCc3ccccc32)cc1 | -12.9% | 5.1% | 2.2% | -12.3 | -10.0% | 8.0%
O=C1c2ccccc2-c2onc3c(Oc4ccccc4)cc(O)c1c23 | x | x | x | -1.5 | x | x
N#Cc1ccccc1S(=O)(=O)N1CCN(CC(=O)NCC2(N3CCOCC3)CCCCC2)CC1 | -11.0% | -3.5% | -9.3% | x | 0.1% | 0.7%
CCCN(CCC(=O)Nc1cc(OC)cc(OC)c1)CC1CC1 | -12.2% | 6.4% | -8.0% | -35.6* | 4.3% | 0.4%
COC(=O)C(N)Cc1ccc(O)cc1 (stereo not given) | -2.0% | -1.3% | 16.2% | 3.8 | 8.9% | 1.1%
Cc1oc(C(=O)Nc2ccc(O)cc2)cc1COc1ccccc1 | -20.1% | 11.9% | 8.0% | -31.9* | 4.1% | 12.6%
COc1ccc(CCNC(=O)CCCCn2c(=O)c3ccccc3n(Cc3ccccc3Cl)c2=O)cc1OC | -16.3% | x | x | x | x | x
CC1CC(=O)c2c(cc3c(-c4c(O)cc(O)c5c(O)c6c(cc45)OC(C)CC6=O)c(O)cc(O)c3c2O)O1 (stereo not given) | 31.6µM* | -20.3% | u | -8.5 | 26.0% | -21.6%
CN(C)S(=O)(=O)c1cccc(NC(=S)Nc2cccc3cnccc23)c1 | u | -1.7% | -2.1% | -53.4* | 2.5% | 5.9%
COc1ccc(CC(=O)N(Cc2cc3cc(OC)ccc3[nH]c2=O)C(C)C)cc1 | -8.7% | -0.9% | -8.1% | -4.4 | 10.7% | -1.0%
CCn1c(CNc2ccc(OC)cc2)nnc1SCC(=O)N1CCCc2ccccc21 | -15.8% | -0.8% | -5.4% | -27.7 | -3.1% | -3.0%
